# Screening data as filed in PubChem BioAssay.
# Bead autofluor: counter-screen for toxin protease inhibitors: compound fluorescence; fluorescence intensity (concentration not given with the values); compound autofluorescence counterscreen, microsphere flow cytometry; stronger effect = higher value; 360,000 tested, 3.1% active; in the data active means fluorescence intensity above about 16000; inconclusive means no clear call, values can overlap the other calls
# MazF activator: MazEF (E. coli) toxin RNase activation | AID 504720 | activation, % at 20 µM | FAM/BHQ RNA-DNA oligo cleavage fluorescence, 5 h | 350,000 tested, 0.32% active; in the data active means activation above about 50%
# BoNT-F LC inh: blocks Botulinum neurotoxin F light chain protease | Multiplex microsphere protease cleavage assay, flow cytometry | inhibition, % at 10 µM | 360,000 tested, 0.22% active; in the data active means inhibition above about 35%, passing the limit was not always enough; inconclusive means no clear call, values can overlap the other calls
# BoNT-A LC inh2: inhibitors of Botulinum neurotoxin A light chain protease. inhibition, % at 10 µM. 360,000 tested, 0.17% active. AID 588499. multiplex microsphere protease substrate cleavage, flow cytometry
# Anthrax LF inh2: anthrax lethal factor protease inhibition; P15917; multiplex microsphere protease cleavage assay, LF; inhibition, % at 10 µM; 360,000 tested, 0.12% active; AID 588501
# Hits are given with their value; i = inactive; ? = inconclusive; nt = no result shown; ! = not confirmed by another sample. Most compounds without a hit are left out; they make up all but 3.7% or so of the library. Unless noted, no stated cut-off is given here; in the data, active means inhibition above about 30%; inconclusive means no clear call, values can overlap the other calls; inactive means below that.
SMILES,Bead autofluor,MazF activator,BoNT-F LC inh,BoNT-A LC inh2,Anthrax LF inh2
Cc1cc(C)n2nc(C(=O)N3CCOCC3)nc2n1,i,i,i,i,i
CCOC(=O)c1snc2c(=O)[nH]cnc12,18607,i,i,i,i
CN1C(=O)CC(NNC(=O)c2ccc(Cl)cc2)C1=O (centres undefined),22298,i,i,i,i
COC(=O)COC(=O)CC(CC(N)=O)c1ccccc1 (centres undefined),22984,i,i,i,i
C/C(=C/C(=O)NCc1ccccc1)C(=O)O,22169,i,i,i,i
Cc1cc(C)c(C#N)c(SCC(=O)Nc2cc(C)on2)n1,i,i,i,i,i
Cc1ccc(C2NC(=O)Cc3ccccc32)cc1 (centres undefined),i,247,i,i,i
O=C(Nc1cccc([N+](=O)[O-])c1)Nc1ccc2c(c1)CCC2,i,84,i,i,i
O=C(CCNC(=O)c1ccc(Br)o1)NCc1ccc(Cl)cc1,20990,i,i,i,i
Cn1c(-c2ccc(C(C)(C)C)cc2)n[nH]c1=S,i,i,i,i,i
COC(=O)C1=C(C)N(CC(C)C)C(=O)/C1=C\c1cccs1,i,i,i,i,i
CCOC(=O)C1=C(c2ccccc2)Nc2ncnn2C1c1cc(OC)ccc1OC (centres undefined),21867,i,i,i,i
C=Cc1c(C)c2cc3[nH]c(cc4nc(cc5nc(cc1[nH]2)C(C)=C5CCC(=O)O)C(CCC(=O)O)=C4C)c(C)c3C=C,i,i,i,42.9!,i
CN1CC(c2ccc(Cl)c(Cl)c2)[C@@]2(COc3ccccc3C2=O)[C@@]12C(=O)Nc1ccccc12 (some centres undefined),20876,i,i,i,i
O=C(c1csc2ccccc12)N1CCN(c2ccccn2)CC1,i,i,i,i,i
O=C(NC(=S)N1CCOCC1)c1cn(-c2ccccc2)nc1-c1ccccc1,i,i,i,i,i
CC[C@H](C)C(N)c1cn(C(CCCN=C(N)N)C(=O)N2CCNCC2)nn1 (some centres undefined),i,i,i,i,i
CC(C)CCN1CCN(Cc2cnc(N3CCCC3)s2)CC1CCO (centres undefined),i,i,i,i,i
CC(=O)c1c(C)[nH]c(C(=O)Nc2ccc(C)c(C)c2)c1C,i,i,i,i,i
COC(=O)c1cc2c(=O)c3ccccc3oc2nc1/C=C/N(C)C,i,85,i,i,i
Cc1nc2ccccc2n1C1CC(=O)N(Cc2ccccc2)C1=O (centres undefined),23623,i,i,i,i
O=C(c1ccco1)n1nc(-c2ccc(Cl)cc2)nc1NCc1ccco1,i,i,i,i,i
Cc1ccc(N/C(SCc2ccccc2C)=C(/C#N)C(=O)NCc2ccco2)cc1C,22786,i,i,i,i
COc1cc(-c2nc3cc(C)ccn3c2NC2CCCCC2)ccc1-c1ccc(C(C)=O)cc1,23646,i,i,i,i
CCN(CC)S(=O)(=O)c1cccc(C(=O)NNC(=O)c2ccc3[nH]c(=O)c(=O)[nH]c3c2)c1,i,i,i,i,i
SMILES,Bead autofluor,MazF activator,BoNT-F LC inh,BoNT-A LC inh2,Anthrax LF inh2
COc1ccc(C)cc1NC(=O)C1CC(=O)OC12CCCCC2 (centres undefined),22901,i,i,i,i
CCOc1ncccc1C(=O)Nc1nnc(C)s1,i,i,i,i,i
CCSc1nc(C2CC2)cc(-c2cccs2)c1C#N,i,i,i,i,i
O=C(NCCc1ccc(F)cc1)c1cccc2c1C(=O)c1ccc(N3CCC(Cc4ccccc4)CC3)cc1S2(=O)=O,i,i,i,i,41
CCCS(=O)(=O)NC(=O)C1(C)CCN(C(=O)c2cccnc2Oc2ccccc2)C1 (centres undefined),i,nt,i,i,i
CCc1ccc(NC(=O)C(CC)Sc2nc3cc4c(cc3c(=O)n2Cc2ccco2)OCO4)cc1 (centres undefined),20624,i,i,?,i
N#Cc1ccc(NC(=O)N2CCC(c3nc4c(nnn4Cc4cccc(Cl)c4)c(=O)[nH]3)CC2)cc1,20736,i,i,i,i
COc1ccc(/C(C)=N/NC(=O)c2cc(C)[nH]n2)c(OC)c1,i,i,i,i,i
CCNc1ccc(Br)cc(C(=O)/C=C/c2ccc(Cl)cc2Cl)c1=O,17500,i,i,?,43
C/C=C(\C)CN1CCN(c2ccccc2F)CC1,23234,i,i,i,i
COc1cccc(C(=O)NCCS(=O)(=O)N2CCCC(C)C2)c1 (centres undefined),i,i,i,i,i
